From PubChem BioAssay AID743279 (National Center for Advancing Translational Sciences (NCATS), 2014)
The campaign covered roughly 360,000 compounds. About 17,000 (4.7%) were called active. About 5% were inconclusive and are not listed. This is one part of a sample in which actives are shown more often than they occur. Rule as the data show it: active = activity change below about -50%; inconclusive = mostly about -30% to -49%; inactive = weaker than that.

Assay: qHTS for Inhibitors of Inflammasome Signaling: IL-1-beta AlphaLISA Primary Screen
Conditions: THP-1 LPS/ATP IL-1B secretion, 16 h; at 57.5 µM, hits give low values
Summary of the method: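 Secreted IL-1B measured by AlphaLISA bead assay after 16 h compound exposure of THP-1 cells; compounds (final up to 57.5 uM) added 1 h before LPS (250 ng/mL) and ATP (1.25 mM) stimulation; lower signal means less secretion.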
% is scaled to controls: 0 for no effect and ±100 for the full control effect.

Activity change, active:
O=C(CN1CCN(c2ncc(C(F)(F)F)cc2Cl)CC1)Nc1ccc2c(c1)OCO2 -50.6%
S=C(Nc1ccc(Br)cc1)NC1CCN(Cc2ccccc2)CC1 -96%
C/C(=C\C(=O)c1ccccc1)Nc1cccc(O)c1 -52.1%
CC1CCCCC1NC(=O)/C(C#N)=C/C=C/c1ccccc1[N+](=O)[O-] (stereo unspecified) -103%

Activity change, inactive:
CCOC(=O)c1ccc(CS(=O)c2ccc(Cl)cc2)o1 (stereo unspecified) -4.53%
C=CCc1ccc(OCC(O)CN2CCN(Cc3ccccc3)CC2)c(OC)c1 (stereo unspecified) -7.39%
Cc1ccc(O)c(CNc2nc3ccccc3[nH]2)c1 -5.71%
O=C(Cc1ccc([N+](=O)[O-])cc1)NCCc1ccc2c(c1)OCO2 0%
CC(C)c1csc(CN2CCC(CO)(Cc3ccccc3)CC2)n1 -21.7%
N#Cc1cccc(NC(=O)c2cc(C3CCCCN3C(=O)CCc3ccccc3)on2)c1 (stereo unspecified) -18%
O=c1c2ccccc2oc2nc(C3CCCCC3)n(Cc3ccco3)c(=O)c12 -16.6%
CCCN(CCC)c1nc2c(C)cccn2c(=O)c1/C=C1/SC(=S)N(Cc2ccco2)C1=O 8.74%
COc1ccc(-c2nn(-c3ccccc3)cc2/C=C\C(=O)N2CCOCC2)cc1[N+](=O)[O-] -9.66%
COc1cccc(NC(=O)CN(C)C(=O)/C=C/c2cn(-c3ccccc3)nc2-c2cccs2)c1 -24.8%
O=C(COc1ccc(F)cc1)N(CC1=CCS(=O)(=O)C1)c1ccccc1 0.865%
COc1ccc(-c2ccc(CN3C(C(C)C)C(=O)N(Cc4cn(CC5CCCCC5)nn4)CCS3(=O)=O)cc2)cn1 (stereo unspecified) -2.84%
COc1ccc(Cl)cc1-n1c(=S)sc2c(=O)n(-c3ccc(F)cc3)c(SCC(=O)O)nc21 14.4%
O=C(CN1C(=O)NC2(CCCCC2)C1=O)NCCc1c[nH]c2ccccc12 0%
COc1ccc(Cl)cc1C(=O)NNC(=S)NC(=O)/C=C/c1ccco1 26.9%
COc1ccc(-c2[nH]nc3c2C(c2ccncc2)C(C#N)=C(N)O3)cc1 (stereo unspecified) 0%
CCOc1ccc(CCNC(=O)CSc2cc(=O)n(C)c3ccc(Cl)cc23)cc1OCC 15.4%
COc1ccc(-c2cc(C3CCN(c4ncccc4[N+](=O)[O-])CC3)[nH]n2)cc1 -28.8%
CNS(=O)(=O)c1ccc2c(c1)[nH]c(=S)n2C -25%
COc1ccc(S(=O)(=O)N(C)CC(=O)N2CCCC2)cc1 -1.23%
CCNC(=O)CCc1nc(-c2ccc(C(C)(C)C)cc2)no1 -3.31%
COC(=O)[C@]12CCCCC=C1N(Cc1ccco1)C(=O)[C@H](CC(=O)NCC1CCCCC1)C2 -8.27%
